Assay results reported in PubChem BioAssay AID1159580 (chemical genetic matrix, 2015).
Several values for one entry are separate records, joined by “and”; a condition that tells them apart may be missing. Equal entries are not always repeated. Screen size: about 5,500 compounds; about 2,000 (36%) were called active. Another 18% or so got no clear call; they are omitted. Cut-off read from the data, not from the text of the source: active = normalized growth mostly below about 0.91 (no sharp cut-off); inconclusive = no clear call, values can overlap the other calls; inactive = mostly above about 0.92. The list shows a part of the results.

Assay: chemical genetic growth profiling, strain panel (AID 1159580);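 note: tested at 20 µM; growth read once vehicle control cultures reached saturation at 30 °C; 1 = growth at the plate median or of vehicle wells; lower values mean less growth of the strain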
Details: S. cerevisiae deletion strains, growth OD

Measured: normalized growth

CC(C)NCC(O)COc1cccc2[nH]ccc12 (centres undefined)
inactive: locus YAL013W, strain DEP1, active compounds read low 1 and 0.99 | locus YAL021C, strain ccr4, active compounds read low 1.01 | locus YAL026C, strain drs2, active compounds read low 0.986 | locus YAL030W, strain snc1, active compounds read low 0.982 | locus YAL040C, strain CLN3, active compounds read low 0.983 and 0.988 | locus YBL061C, strain skt5, active compounds read low 0.977 | locus YBR009C, strain hhf1, active compounds read low 0.983 | locus YBR021W, strain FUR4, active compounds read low 1.02 | locus YBR023C, strain chs3, active compounds read low 0.979 | locus YBR171W, strain sec66, active compounds read low 0.979 | locus YBR229C, strain ROT2, active compounds read low 0.999 | locus YBR231C, strain swc5, active compounds read low 0.986 | locus YBR279W, strain paf1, active compounds read low 0.992 | locus YCL011C, strain gbp2, active compounds read low 0.98 | locus YCL016C, strain dcc1, active compounds read low 0.981 | locus YCL029C, strain bik1, active compounds read low 0.993 | locus YCL061C, strain MRC1 (second series), active compounds read low 0.998 and 0.999 | locus YCL061C, strain MRC1, active compounds read low 0.984 | locus YCL069W, strain vba3, active compounds read low 0.983 | locus YCR088W, strain abp1, active compounds read low 0.983 | locus YDL005C, strain med2, active compounds read low 0.988 | locus YDL035C, strain GPR1, active compounds read low 0.993 | locus YDL040C, strain nat1, active compounds read low 0.986 | locus YDL074C, strain BRE1, active compounds read low 1 | locus YDL101C, strain DUN1, active compounds read low 0.988 | locus YDL134C, strain PPH21, active compounds read low 0.989 | locus YDL185W, strain tfp1, active compounds read low 0.947 | locus YDL192W, strain arf1, active compounds read low 0.974 | locus YDR001C, strain nth1, active compounds read low 0.974 | locus YDR069C, strain doa4, active compounds read low 0.976 | locus YDR101C, strain arx1, active compounds read low 0.983 | locus YDR137W, strain rgp1, active compounds read low 0.975 | locus YDR150W, strain NUM1, active compounds read low 1 and 0.997 | locus YDR159W, strain sac3, active compounds read low 0.955 | locus YDR162C, strain NBP2, active compounds read low 0.995 | locus YDR195W, strain ref2 0.927 | locus YDR297W, strain sur2, active compounds read low 0.988 | locus YDR318W, strain mcm21, active compounds read low 0.977 | locus YDR334W, strain swr1, active compounds read low 0.978 | locus YDR335W, strain msn5, active compounds read low 0.983 | locus YDR363W, strain ESC2, active compounds read low 0.991 and 0.993 | locus YDR388W, active compounds read low 0.979 | locus YDR392W, strain spt3, active compounds read low 0.902 | locus YDR502C, strain sam2, active compounds read low 0.986 | locus YEL003W, strain gim4, active compounds read low 0.988 | locus YEL037C, strain rad23, active compounds read low 1.01 | locus YEL061C, strain CIN8 (second series), active compounds read low 0.972 | locus YEL061C, strain CIN8, active compounds read low 0.997 | locus YER002W, strain NOP16, active compounds read low 0.987 and 1.02 | locus YER015W, strain faa2, active compounds read low 0.989 | locus YER016W, strain bim1, active compounds read low 0.979 | locus YER110C, active compounds read low 0.978 | locus YER111C, strain swi4, active compounds read low 0.983 | locus YER155C, strain BEM2 (second series), active compounds read low 0.97 | locus YER155C, strain BEM2, active compounds read low 0.994 | locus YER167W, strain BCK2, active compounds read low 0.991 | locus YFR010W, strain ubp6, active compounds read low 0.961 | locus YGL078C, strain dbp3, active compounds read low 0.99 | locus YGL086W, strain mad1, active compounds read low 0.999 | locus YGL167C, strain pmr1, active compounds read low 0.976 | locus YGL173C, strain kem1, active compounds read low 0.989 | locus YGL227W, strain vid30, active compounds read low 0.977 | locus YGL240W, strain doc1, active compounds read low 0.986 | locus YGL248W, strain PDE1, active compounds read low 0.997 | locus YGL253W, strain hxk2, active compounds read low 0.981 | locus YGR078C, strain PAC10, active compounds read low 0.993 and 1.01 | locus YGR135W, strain pre9, active compounds read low 0.989 | locus YGR229C, strain SMI1, active compounds read low 1.01 | locus YGR252W, strain gcn5, active compounds read low 1.16 | locus YHR013C, strain ard1, active compounds read low 0.943 | locus YHR027C, strain rpn1, active compounds read low 0.986 | locus YHR030C, strain SLT2, active compounds read low 0.99 and 0.988 | locus YHR079C, strain IRE1 (second series), active compounds read low 0.977 | locus YHR079C, strain IRE1, active compounds read low 0.977 | locus YHR094C, strain hxt1, active compounds read low 0.977 | locus YHR129C, strain ARP1, active compounds read low 1 | locus YHR142W, strain chs7, active compounds read low 0.997 | locus YHR200W, strain rpn10, active compounds read low 0.978 | locus YIL066C, strain RNR3, active compounds read low 0.999 | locus YIR030C, strain dcg1, active compounds read low 0.991 | locus YJL092W, strain hpr5, active compounds read low 0.979 | locus YJL095W, strain BCK1 (second series), active compounds read low 0.984 | locus YJL095W, strain BCK1, active compounds read low 1.01 and 0.997 | locus YJL115W, strain asf1, active compounds read low 0.975 | locus YJL129C, strain trk1, active compounds read low 0.997 | locus YJL134W, strain LCB3, active compounds read low 0.984 | locus YJL154C, strain vps35, active compounds read low 0.98 | locus YJL164C, strain tpk1, active compounds read low 1 | locus YJL166W, strain qcr8, active compounds read low 1.01 | locus YJL168C, strain set2, active compounds read low 0.983 | locus YJL187C, strain SWE1 (second series), active compounds read low 0.987 | locus YJL187C, strain SWE1, active compounds read low 0.985 | locus YJR043C, strain POL32, active compounds read low 1 | locus YJR066W, strain TOR1, active compounds read low 0.94
